# Assays:
# Assay in all cases: DAPPL (digital affinity profiling via proximity ligation, sequencing); 10 mM Tris-HCl pH 7.5, 50 mM NaCl, 1 mM DTT, 4% glycerol, room temperature, 30 min; GST-TFs on glutathione beads, 16-mer random dsDNA library, 0.1% formaldehyde crosslink after washing; high values mean tight binding
# [1] = molecular target: T1, FEV (Homo sapiens, UniProt Q99581 1-238); conditions: protein: recombinant; tags: N-terminal GST; dsDNA, one strand shown
# T1 sequence: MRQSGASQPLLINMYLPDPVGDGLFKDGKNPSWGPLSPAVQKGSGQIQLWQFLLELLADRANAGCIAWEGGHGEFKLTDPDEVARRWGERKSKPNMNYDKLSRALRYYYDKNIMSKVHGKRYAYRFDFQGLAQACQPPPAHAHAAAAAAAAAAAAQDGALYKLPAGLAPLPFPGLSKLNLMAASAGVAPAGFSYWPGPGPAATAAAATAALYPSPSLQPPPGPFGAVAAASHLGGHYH
# In short: (§1)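 In yeast, human transcription factors were expressed with a GST fusion, then pulled down on glutathione beads and given DNA barcodes. Pooled with a tag-only sample, they were exposed to 200 nmole of a 16-mer random double-stranded DNA library (Tris/NaCl/DTT/glycerol buffer, room temperature, 30 min), washed, crosslinked with 0.1% formaldehyde, proximity-ligated using BsaI/T4 ligase for 1 h at 37 °C, PCR-amplified and read on an Illumina NextSeq500. Each hexamer's frequency of reads for a factor, divided by the matching frequency for the tag-only sample, gives the binding signal.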
# [2] = molecular target: ETV5 (Homo sapiens, UniProt P41161 1-510); conditions: protein: recombinant; tags: N-terminal GST; dsDNA, one strand shown
# In short: as §1
# [3] = molecular target: HSF1 (Homo sapiens, UniProt Q00613 1-529); conditions: protein: recombinant; tags: N-terminal GST; chain copies: 3; dsDNA, one strand shown
# In short: as §1
# [4] = molecular target: T2, SPIC (Homo sapiens, UniProt Q8N5J4 1-248); conditions: protein: recombinant; tags: N-terminal GST; dsDNA, one strand shown
# T2 sequence: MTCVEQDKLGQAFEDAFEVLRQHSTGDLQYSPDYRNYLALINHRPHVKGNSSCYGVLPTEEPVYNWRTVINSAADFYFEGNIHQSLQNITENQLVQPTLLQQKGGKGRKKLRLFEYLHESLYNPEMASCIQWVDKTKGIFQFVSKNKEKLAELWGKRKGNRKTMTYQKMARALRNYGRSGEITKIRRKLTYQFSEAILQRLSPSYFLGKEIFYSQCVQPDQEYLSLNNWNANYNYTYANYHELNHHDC
# In short: as §1
# [5] = molecular target: ELF4 (Homo sapiens, UniProt Q99607 1-663); conditions: protein: recombinant; tags: N-terminal GST; dsDNA, one strand shown
# In short: as §1
# [6] = molecular target: T3, ELK4 (Homo sapiens, UniProt P28324-2 1-405); conditions: protein: recombinant; tags: N-terminal GST; dsDNA, one strand shown
# T3 sequence: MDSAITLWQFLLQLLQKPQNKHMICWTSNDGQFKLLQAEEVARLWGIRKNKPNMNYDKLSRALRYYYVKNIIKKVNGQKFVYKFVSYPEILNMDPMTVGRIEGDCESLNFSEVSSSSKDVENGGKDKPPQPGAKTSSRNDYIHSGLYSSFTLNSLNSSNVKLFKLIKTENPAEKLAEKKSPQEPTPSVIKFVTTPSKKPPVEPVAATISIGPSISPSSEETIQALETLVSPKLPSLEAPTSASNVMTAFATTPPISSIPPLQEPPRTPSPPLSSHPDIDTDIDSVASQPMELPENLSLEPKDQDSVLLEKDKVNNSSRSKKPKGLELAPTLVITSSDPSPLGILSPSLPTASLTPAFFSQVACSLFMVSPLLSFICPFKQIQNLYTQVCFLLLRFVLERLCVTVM
# In short: as §1
# [7] = molecular target: T4, ETV2 (Homo sapiens, UniProt O00321 1-342); conditions: protein: recombinant; tags: N-terminal GST; dsDNA, one strand shown
# T4 sequence: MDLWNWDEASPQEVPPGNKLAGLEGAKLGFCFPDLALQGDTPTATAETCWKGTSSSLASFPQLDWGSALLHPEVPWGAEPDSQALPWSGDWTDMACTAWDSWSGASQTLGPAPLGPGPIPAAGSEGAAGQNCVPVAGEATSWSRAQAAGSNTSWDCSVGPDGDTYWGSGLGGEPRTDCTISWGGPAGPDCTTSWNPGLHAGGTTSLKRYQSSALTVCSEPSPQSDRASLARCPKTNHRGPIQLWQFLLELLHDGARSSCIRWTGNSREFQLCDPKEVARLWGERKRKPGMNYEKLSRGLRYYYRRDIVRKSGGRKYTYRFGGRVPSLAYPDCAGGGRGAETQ
# In short: as §1
# [8] = molecular target: T5, ELF3 (Homo sapiens, UniProt P78545 1-371); conditions: protein: recombinant; tags: N-terminal GST; dsDNA, one strand shown
# T5 sequence: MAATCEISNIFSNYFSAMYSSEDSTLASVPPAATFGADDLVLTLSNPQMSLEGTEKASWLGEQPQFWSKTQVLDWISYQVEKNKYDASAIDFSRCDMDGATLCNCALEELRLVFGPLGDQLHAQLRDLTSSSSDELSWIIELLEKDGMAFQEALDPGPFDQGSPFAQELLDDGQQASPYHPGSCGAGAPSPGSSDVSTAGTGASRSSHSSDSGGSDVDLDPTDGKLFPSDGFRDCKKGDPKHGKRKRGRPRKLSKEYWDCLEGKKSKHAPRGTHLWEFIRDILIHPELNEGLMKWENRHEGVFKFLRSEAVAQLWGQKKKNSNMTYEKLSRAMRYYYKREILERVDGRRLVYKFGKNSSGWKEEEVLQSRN
# In short: as §1
# [9] = molecular target: CRX (Homo sapiens, UniProt O43186 1-299); conditions: protein: recombinant; tags: N-terminal GST; dsDNA, one strand shown
# In short: as §1
# [10] = molecular target: ETV1 (Homo sapiens, UniProt P50549 1-477); conditions: protein: recombinant; tags: N-terminal GST; dsDNA, one strand shown
# In short: as §1
# [11] = molecular target: T6, ERF (Homo sapiens, UniProt P50548 1-548); conditions: protein: recombinant; tags: N-terminal GST; dsDNA, one strand shown
# T6 sequence: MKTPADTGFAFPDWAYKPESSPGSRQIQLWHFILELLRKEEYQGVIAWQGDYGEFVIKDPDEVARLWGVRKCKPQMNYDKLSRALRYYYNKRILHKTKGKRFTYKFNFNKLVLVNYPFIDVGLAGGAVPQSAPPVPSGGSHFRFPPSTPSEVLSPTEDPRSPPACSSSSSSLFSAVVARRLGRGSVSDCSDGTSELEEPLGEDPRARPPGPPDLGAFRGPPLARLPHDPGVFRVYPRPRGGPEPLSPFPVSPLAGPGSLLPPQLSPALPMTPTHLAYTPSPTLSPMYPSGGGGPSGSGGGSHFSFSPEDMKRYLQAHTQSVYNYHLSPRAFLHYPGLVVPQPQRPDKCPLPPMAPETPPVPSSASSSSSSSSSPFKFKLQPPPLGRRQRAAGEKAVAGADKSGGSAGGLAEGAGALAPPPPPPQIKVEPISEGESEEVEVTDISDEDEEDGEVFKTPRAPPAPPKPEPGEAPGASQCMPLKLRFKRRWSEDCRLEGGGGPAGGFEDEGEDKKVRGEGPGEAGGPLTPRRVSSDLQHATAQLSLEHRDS
# In short: as §1
# [12] = molecular target: T7, ETV3L (Homo sapiens, UniProt Q6ZN32 1-361); conditions: protein: recombinant; tags: N-terminal GST; dsDNA, one strand shown
# T7 sequence: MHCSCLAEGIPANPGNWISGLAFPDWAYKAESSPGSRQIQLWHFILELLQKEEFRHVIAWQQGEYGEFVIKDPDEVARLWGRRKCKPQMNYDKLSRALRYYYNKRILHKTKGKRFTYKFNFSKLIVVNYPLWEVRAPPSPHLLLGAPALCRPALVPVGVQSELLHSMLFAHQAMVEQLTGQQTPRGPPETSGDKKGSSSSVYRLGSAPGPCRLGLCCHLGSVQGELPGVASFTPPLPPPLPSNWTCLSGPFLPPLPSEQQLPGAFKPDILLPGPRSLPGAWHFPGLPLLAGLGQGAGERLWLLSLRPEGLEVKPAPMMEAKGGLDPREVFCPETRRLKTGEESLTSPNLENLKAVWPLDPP
# In short: as §1
# [13] = molecular target: T8, ETS2 (Homo sapiens, UniProt P15036 1-469); conditions: protein: recombinant; tags: N-terminal GST; dsDNA, one strand shown
# T8 sequence: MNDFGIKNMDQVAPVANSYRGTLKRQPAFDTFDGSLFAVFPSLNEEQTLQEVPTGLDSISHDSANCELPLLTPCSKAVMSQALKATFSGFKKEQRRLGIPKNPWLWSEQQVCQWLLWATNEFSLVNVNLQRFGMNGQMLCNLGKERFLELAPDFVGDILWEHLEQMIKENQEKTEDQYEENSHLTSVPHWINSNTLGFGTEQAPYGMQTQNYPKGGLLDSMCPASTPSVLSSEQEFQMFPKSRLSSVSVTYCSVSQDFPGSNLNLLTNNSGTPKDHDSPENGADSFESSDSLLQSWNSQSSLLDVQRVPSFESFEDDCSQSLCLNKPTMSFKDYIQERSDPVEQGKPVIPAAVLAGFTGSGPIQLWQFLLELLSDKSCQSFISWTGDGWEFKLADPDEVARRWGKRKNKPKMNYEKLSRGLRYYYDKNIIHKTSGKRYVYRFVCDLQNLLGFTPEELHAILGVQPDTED
# In short: as §1
# [14] = molecular target: T9, SPDEF (Homo sapiens, UniProt O95238 1-335); conditions: protein: recombinant; tags: N-terminal GST; dsDNA, one strand shown
# T9 sequence: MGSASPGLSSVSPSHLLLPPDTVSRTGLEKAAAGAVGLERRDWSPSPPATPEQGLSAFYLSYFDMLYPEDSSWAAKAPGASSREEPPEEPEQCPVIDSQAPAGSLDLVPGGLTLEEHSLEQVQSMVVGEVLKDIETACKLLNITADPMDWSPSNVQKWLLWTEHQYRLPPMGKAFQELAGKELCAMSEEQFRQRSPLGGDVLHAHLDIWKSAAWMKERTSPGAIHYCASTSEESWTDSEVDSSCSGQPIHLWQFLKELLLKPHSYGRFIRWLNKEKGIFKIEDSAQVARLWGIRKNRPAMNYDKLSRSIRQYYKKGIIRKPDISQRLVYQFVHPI
# In short: as §1
# [15] = molecular target: T10, ETV7 (Homo sapiens, UniProt Q9Y603 1-341); conditions: protein: recombinant; tags: N-terminal GST; dsDNA, one strand shown
# T10 sequence: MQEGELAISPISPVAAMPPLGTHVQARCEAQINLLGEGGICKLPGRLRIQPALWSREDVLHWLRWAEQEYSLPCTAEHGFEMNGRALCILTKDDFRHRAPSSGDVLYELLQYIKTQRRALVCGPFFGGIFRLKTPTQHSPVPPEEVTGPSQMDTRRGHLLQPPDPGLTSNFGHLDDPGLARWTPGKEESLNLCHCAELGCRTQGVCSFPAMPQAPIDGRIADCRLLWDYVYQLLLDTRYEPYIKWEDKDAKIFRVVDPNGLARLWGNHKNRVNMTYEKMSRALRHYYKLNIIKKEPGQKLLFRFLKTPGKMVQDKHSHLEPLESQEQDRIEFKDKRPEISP
# In short: as §1
# [16] = molecular target: T11, ELF5 (Homo sapiens, UniProt Q9UKW6-2 1-255); conditions: protein: recombinant; tags: N-terminal GST; dsDNA, one strand shown
# T11 sequence: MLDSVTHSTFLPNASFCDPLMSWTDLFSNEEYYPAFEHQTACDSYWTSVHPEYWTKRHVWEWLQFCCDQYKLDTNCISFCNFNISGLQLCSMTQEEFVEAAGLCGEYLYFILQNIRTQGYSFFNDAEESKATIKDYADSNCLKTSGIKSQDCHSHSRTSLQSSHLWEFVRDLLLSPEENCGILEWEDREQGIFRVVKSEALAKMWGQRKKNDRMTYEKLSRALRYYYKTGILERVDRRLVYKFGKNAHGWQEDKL
# In short: as §1
# [17] = molecular target: T12, ETV3 (Homo sapiens, UniProt P41162-2 1-143); conditions: protein: recombinant; tags: N-terminal GST; dsDNA, one strand shown
# T12 sequence: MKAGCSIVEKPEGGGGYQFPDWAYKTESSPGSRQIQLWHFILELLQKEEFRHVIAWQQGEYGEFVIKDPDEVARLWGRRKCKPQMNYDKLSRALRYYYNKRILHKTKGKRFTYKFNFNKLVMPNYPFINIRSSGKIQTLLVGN
# In short: as §1
# [18] = molecular target: ETV6 (Homo sapiens, UniProt P41212 1-452); conditions: protein: recombinant; tags: N-terminal GST; dsDNA, one strand shown
# In short: as §1
# ETV6, sequence (P41212 whole entry): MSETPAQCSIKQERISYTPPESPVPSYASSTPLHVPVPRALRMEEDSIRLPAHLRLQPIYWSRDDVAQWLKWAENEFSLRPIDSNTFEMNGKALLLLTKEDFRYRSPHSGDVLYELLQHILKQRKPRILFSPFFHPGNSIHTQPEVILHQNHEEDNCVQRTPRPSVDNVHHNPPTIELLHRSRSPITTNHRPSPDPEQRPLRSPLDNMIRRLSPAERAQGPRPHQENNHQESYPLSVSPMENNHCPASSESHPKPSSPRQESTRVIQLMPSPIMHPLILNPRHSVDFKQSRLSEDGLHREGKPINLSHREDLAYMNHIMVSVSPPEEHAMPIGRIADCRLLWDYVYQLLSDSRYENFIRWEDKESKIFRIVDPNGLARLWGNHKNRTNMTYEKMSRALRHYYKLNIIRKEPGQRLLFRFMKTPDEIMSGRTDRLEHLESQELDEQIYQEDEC
# CRX, sequence (O43186 whole entry): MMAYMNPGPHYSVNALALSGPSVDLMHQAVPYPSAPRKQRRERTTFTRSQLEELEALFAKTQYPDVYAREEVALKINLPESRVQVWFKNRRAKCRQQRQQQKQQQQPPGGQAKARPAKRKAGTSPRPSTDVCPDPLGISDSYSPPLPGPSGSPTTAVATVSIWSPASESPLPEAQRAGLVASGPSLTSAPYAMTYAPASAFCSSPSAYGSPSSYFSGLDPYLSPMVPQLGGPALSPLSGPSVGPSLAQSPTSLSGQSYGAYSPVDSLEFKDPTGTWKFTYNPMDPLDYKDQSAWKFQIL
# ELF4, sequence (Q99607 whole entry): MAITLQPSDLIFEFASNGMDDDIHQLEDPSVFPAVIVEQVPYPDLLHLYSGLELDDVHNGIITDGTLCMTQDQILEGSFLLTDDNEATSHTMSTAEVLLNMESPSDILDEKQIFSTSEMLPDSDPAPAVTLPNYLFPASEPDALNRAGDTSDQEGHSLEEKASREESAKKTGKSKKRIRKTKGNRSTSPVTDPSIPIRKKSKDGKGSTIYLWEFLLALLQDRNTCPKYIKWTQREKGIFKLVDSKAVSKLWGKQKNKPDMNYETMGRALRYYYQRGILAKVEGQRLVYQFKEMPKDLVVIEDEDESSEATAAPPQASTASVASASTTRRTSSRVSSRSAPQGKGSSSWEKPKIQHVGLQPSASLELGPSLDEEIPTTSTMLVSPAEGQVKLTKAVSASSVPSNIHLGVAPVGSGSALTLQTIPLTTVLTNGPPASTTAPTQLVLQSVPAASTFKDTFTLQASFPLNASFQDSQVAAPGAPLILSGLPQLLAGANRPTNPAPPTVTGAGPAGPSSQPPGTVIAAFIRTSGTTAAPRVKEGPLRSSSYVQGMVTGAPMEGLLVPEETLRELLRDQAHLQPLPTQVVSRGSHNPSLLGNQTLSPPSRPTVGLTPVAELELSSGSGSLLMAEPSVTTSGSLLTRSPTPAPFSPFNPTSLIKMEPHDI
# ETV5, sequence (P41161 whole entry): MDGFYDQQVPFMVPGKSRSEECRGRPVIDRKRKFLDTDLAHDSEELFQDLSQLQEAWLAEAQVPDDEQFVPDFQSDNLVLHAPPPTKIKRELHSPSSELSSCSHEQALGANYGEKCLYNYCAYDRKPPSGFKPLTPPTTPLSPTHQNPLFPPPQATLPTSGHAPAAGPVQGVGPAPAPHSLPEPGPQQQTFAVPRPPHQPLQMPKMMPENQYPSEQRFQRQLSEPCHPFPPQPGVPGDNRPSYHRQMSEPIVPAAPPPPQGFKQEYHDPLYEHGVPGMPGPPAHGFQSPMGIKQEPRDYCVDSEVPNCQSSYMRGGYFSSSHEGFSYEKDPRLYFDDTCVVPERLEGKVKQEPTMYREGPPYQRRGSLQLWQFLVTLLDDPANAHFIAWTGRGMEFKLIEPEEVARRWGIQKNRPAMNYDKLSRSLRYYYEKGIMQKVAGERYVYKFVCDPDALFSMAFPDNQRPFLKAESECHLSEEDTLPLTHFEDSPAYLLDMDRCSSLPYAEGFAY
# HSF1, sequence (Q00613 whole entry): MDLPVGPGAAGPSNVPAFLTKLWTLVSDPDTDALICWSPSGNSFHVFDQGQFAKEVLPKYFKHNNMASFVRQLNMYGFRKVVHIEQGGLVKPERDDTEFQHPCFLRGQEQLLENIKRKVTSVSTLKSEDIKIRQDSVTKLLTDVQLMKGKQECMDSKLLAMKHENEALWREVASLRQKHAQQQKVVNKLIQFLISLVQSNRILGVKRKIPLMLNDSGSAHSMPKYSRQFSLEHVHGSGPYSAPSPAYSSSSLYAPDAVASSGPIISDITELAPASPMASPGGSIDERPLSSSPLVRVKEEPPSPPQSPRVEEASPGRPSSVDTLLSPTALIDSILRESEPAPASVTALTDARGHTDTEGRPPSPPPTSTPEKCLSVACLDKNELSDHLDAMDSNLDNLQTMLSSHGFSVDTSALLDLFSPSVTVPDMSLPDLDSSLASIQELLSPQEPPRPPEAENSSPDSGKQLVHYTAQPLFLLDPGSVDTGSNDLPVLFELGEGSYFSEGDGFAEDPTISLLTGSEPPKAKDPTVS
# ETV1, sequence (P50549 whole entry): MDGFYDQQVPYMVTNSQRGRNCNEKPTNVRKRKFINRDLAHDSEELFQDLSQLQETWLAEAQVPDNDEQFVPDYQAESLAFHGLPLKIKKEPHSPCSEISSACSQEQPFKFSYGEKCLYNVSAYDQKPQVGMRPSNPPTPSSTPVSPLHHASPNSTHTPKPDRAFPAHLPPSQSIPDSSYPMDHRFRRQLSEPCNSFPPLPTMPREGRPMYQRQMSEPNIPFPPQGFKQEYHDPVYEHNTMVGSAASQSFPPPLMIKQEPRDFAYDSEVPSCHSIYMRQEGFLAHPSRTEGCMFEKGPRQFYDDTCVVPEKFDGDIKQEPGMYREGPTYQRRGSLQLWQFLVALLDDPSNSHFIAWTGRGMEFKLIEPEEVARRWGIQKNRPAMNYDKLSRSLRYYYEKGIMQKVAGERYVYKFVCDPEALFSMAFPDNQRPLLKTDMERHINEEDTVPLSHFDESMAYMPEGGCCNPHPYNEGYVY
sequence,measurement,setting,value
CTCTCT,binding signal,[1],"1.67 fold enrichment (6-mer frequency, TF over GST control)"
same,binding signal,[2],"1.57 fold enrichment (6-mer frequency, TF over GST control)"
same,binding signal,[3],"1.69 fold enrichment (6-mer frequency, TF over GST control)"
same,binding signal,[4],"1.77 fold enrichment (6-mer frequency, TF over GST control)"
same,binding signal,[5],"1.74 fold enrichment (6-mer frequency, TF over GST control)"
same,binding signal,[6],"1.74 fold enrichment (6-mer frequency, TF over GST control)"
same,binding signal,[7],"1.63 fold enrichment (6-mer frequency, TF over GST control)"
same,binding signal,[8],"1.58 fold enrichment (6-mer frequency, TF over GST control)"
same,binding signal,[9],"1.5 fold enrichment (6-mer frequency, TF over GST control)"
same,binding signal,[10],"1.49 fold enrichment (6-mer frequency, TF over GST control)"
same,binding signal,[11],"1.63 fold enrichment (6-mer frequency, TF over GST control)"
same,binding signal,[12],"1.6 fold enrichment (6-mer frequency, TF over GST control)"
same,binding signal,[13],"1.43 fold enrichment (6-mer frequency, TF over GST control)"
same,binding signal,[14],"1.59 fold enrichment (6-mer frequency, TF over GST control)"
same,binding signal,[15],"1.56 fold enrichment (6-mer frequency, TF over GST control)"
same,binding signal,[16],"1.41 fold enrichment (6-mer frequency, TF over GST control)"
same,binding signal,[17],"1.68 fold enrichment (6-mer frequency, TF over GST control)"
same,binding signal,[18],"1.59 fold enrichment (6-mer frequency, TF over GST control)"
